Pf apPOL block = Pf-apPOL DNA polymerase inhibition; Recombinant Pf-apPOL, molecular beacon fluorescence, 1.5 h; inhibition, % at 10 µM; actives 0.25% (n = 210,000)
mHTT-CaM PPI inh = disrupts binding of mutant huntingtin to calmodulin | AlphaScreen His-mHTT/GST-CaM binding, luminescence | AID 1671202 | inhibition, % at 15 µM | actives 3.6% (n = 190,000) | P42858
Each line names hits and unclear results; the compound was inactive in the other large screens. This excerpt belongs to a sample that is enriched for hits. Cut-off read from the data, not from the text of the source: active = inhibition above about 50%; inactive = the rest.

CC(=O)N1CCCC2(C1)Nc1ccccc1NC2=NCc1ccccc1 (stereo not given)	mHTT-CaM PPI inh 72
Cc1oc(C2CCC2)nc1C(=O)NCc1nc2ccccc2n1C	none
Cc1c(N=C(N)N=C(N)Nc2ccc([N+](=O)[O-])cc2)c(=O)n(-c2ccccc2)n1C	none
COc1cc(C2Nc3ccc([N+](=O)[O-])cc3C3C=CCC32)cc(OC)c1OC (stereo not given)	mHTT-CaM PPI inh 71
CC(=O)Nc1ccc(-c2noc(C3CCN(C(=O)c4ccc5cc[nH]c5c4)CC3)n2)cc1	none
c1ccc(CSc2nnc3ccc(-c4ccccn4)nn23)nc1	none
CCc1onc(C)c1C1CCCN1Cc1ccccn1 (stereo not given)	none
Cc1cccc(-c2nccc(C3CCCN(C(=O)C(C)(C)C)C3)n2)c1 (stereo not given)	none
O=C(CC1CCN(S(=O)(=O)c2cccs2)CC1)NCCN1CCCCC1	none
Cc1ccccc1CNC(=O)C1CCCN(c2nnc3cccc(C)n23)C1 (stereo not given)	none
NC(=O)c1cc2ccccc2oc1=Nc1cccc(C(F)(F)F)c1	none
Cn1ccc2c(-c3cccc4ccccc34)cc3c(c21)C1CCC3C1 (stereo not given)	none
O=c1[nH]c2ccccc2n1CCCSc1nccc2ccccc12	mHTT-CaM PPI inh 100
CCCCC1=NN(C(=O)c2cccc(Cl)c2)C(O)(C(F)(F)F)C1 (stereo not given)	Pf apPOL block 57
O=C1CCN(Cc2ccccc2)CCN1[C@H](COc1ccccc1)c1ccccc1	mHTT-CaM PPI inh 85
Cc1ccc(NC(=O)c2cc(S(=O)(=O)NCc3ccc(F)cc3)ccc2F)cc1Cl	none
Cc1cccc(NC(c2ccc(O)cc2)c2ccc3ccc(C)nc3c2O)n1 (stereo not given)	mHTT-CaM PPI inh 97
O=C(c1ccco1)N(CCCn1ccnc1)c1nc2c(Cl)cccc2s1	none
CCC(=O)Nc1nc(C)c(-c2csc(Nc3ccc(N(C)C)cc3)n2)s1	mHTT-CaM PPI inh 93
CC1(C)C(C=C(Cl)Cl)C1C(=O)Nc1cccc(C(=O)O)c1 (stereo not given)	none
Cc1ccnc(N2CCC(C(=O)NCCc3ccco3)CC2)n1	none
CNC(=O)c1ccc(Nc2nnc(-c3ccc(O)cc3)c3ccccc23)cc1	none
O=C(c1ccc(F)cc1)N1CCC(CCOc2cccc(F)c2)CC1	none
O=C1CC(c2ccccc2)CC2=C1C(c1cccc(C(F)(F)F)c1)Nc1ccccc1N2 (stereo not given)	mHTT-CaM PPI inh 61
Cn1ccc2c(-c3cccnc3)cc3c(c21)C1CCC3C1 (stereo not given)	none
O=C(c1ccsc1)N1CCCCC1CCN1CCOCC1 (stereo not given)	none
COc1ccc(C2=NN(CN3C(=O)C(=O)c4ccccc43)C(c3ccccc3)C2)cc1 (stereo not given)	none
CC1C(=O)N(Cc2cn(Cc3ccco3)nn2)CCS(=O)(=O)N1Cc1ccc(-c2ccccc2Cl)cc1 (stereo not given)	mHTT-CaM PPI inh 76.8
Oc1ccc(O)c2c1C1c3ccccc3C2c2ccccc21	none
Cc1cc(C2CCCN2C(=O)c2c(Cl)cnn2C)on1 (stereo not given)	none
O=C(O)CN1C(=O)C(=CC=Cc2ccccc2)SC1=S	none
Cc1ccc(-c2ccc(CN3C(C)C(=O)N(Cc4cn(CCC5OCCO5)nn4)CCS3(=O)=O)cc2)cc1 (stereo not given)	none
Cc1ccc(C)c(N2CCN(C(=O)C3CCN(c4cncnc4N(C)C)CC3)CC2)c1	mHTT-CaM PPI inh 60
Cn1nc(-c2nc(-c3cccc(F)c3)no2)c2c1CCN(C(=O)c1cccc(F)c1)C2	none
Cc1c(Cl)cccc1S(=O)(=O)NCCC1CCN(C(=O)c2ccccc2)CC1	mHTT-CaM PPI inh 53
COc1ccc(C2=NN(C(=O)CN(C)C(C)=O)C(c3ccc(Cl)cc3)C2)cc1 (stereo not given)	none
O=C1NC(=O)[C@H]2[C@@H]1[C@@H](C(=O)c1ccccc1)N1c3ccccc3C=C[C@H]21	mHTT-CaM PPI inh 58 (no result: Pf apPOL block)
CC1=CC(=O)C(C(C)C)=C/C1=N\OC(=O)c1cccc(Br)c1	none
Clc1ccccc1-c1nc(COc2ccc3c(c2)OCO3)no1	none
Cc1ccc(C2=NN(C(=O)CN3CCOCC3)C(c3ccc(F)cc3)C2)cc1 (stereo not given)	none
Cc1cccc(NCC(O)Cn2c(C)c(C)c3ccccc32)c1 (stereo not given)	mHTT-CaM PPI inh 91
CCOC1=NC2Nc3ccc(Cl)cc3N(C)C2C1c1ccc([N+](=O)[O-])cc1 (stereo not given)	mHTT-CaM PPI inh 54
COc1ccc(CN2CCc3nc(Nc4ccc(F)cc4F)ncc3C2)cc1OC	none
O=C(CN1C(=O)C(c2ccc(F)cc2)=NC12CCCC2)Nc1ccc(F)c(Cl)c1	mHTT-CaM PPI inh 100
O=C(Nc1nc2ccccc2n1CCN1CCCCC1)c1ccccc1	none
Cc1cc(NC(=O)c2cn(-c3ccc(C#N)cc3)cn2)ccc1Br	none
Cn1ccc2c(-c3ccc(F)cc3F)cc3c(c21)C1CCC3O1 (stereo not given)	none
CCOC(=O)C1CCN(C=C2Oc3c(ccc(O)c3C)C2=O)CC1	none
Brc1ccc(Nc2nc(-c3cccnc3)nc3ccccc23)cc1	none
CCOc1cc(Nc2ccc(NC(=O)c3ccco3)cc2)nc(C)n1	none
COc1ccc(C2NC(=O)C(=O)C2=C(O)c2ccccc2)cc1 (stereo not given)	none
COc1cccc(-c2nc(C3CCN(C(=O)c4cccc(C(F)(F)F)c4)CC3)no2)c1	none
O=C(Nc1ccc2c(c1)OCCO2)C1CC(=O)N(CCc2c[nH]c3ccc(Cl)cc23)C1 (stereo not given)	mHTT-CaM PPI inh 76
CCC(=O)N1CCc2cn(CC)c3cccc(c23)C1	none
O=C1C2C(c3cccc(/C=C/c4ccccc4)c3)CC=CC2C(c2ccc(C(F)(F)F)cc2)N1Cc1ccccc1 (stereo not given)	none
Cc1ccc(C)c(NC(=O)CSc2cccc3cccnc23)c1	none
CC(C)C1C(=O)N(Cc2cn(CCC3OCCCO3)nn2)CCS(=O)(=O)N1Cc1ccc(-c2cccc(CO)c2)cc1 (stereo not given)	none
O=C(CSCc1ccccc1)N1CCN(c2ccc(-c3cccs3)nn2)CC1	none
OC(COCCC12CC3CC(CC(C3)C1)C2)CN1CCN(Cc2ccccc2)CC1 (stereo not given)	mHTT-CaM PPI inh 57
Cc1c(CN(C)C(N)=O)c(=O)n(-c2ccccc2)n1C	none
O=[N+]([O-])c1cccc2c1NC(c1ccc(Cl)cc1)C1CC=CC21 (stereo not given)	mHTT-CaM PPI inh 86.0
COCCn1cc2c3c(cccc31)CN(C(=O)c1cccc(C(F)(F)F)c1)CC2	mHTT-CaM PPI inh 69.6
Cc1ccccc1/C=C1/SC(=Nc2ccccc2)NC1=O	none
CC(C)Oc1cccc(C(=O)Nc2ccc(N3CCCC3)cc2)c1	mHTT-CaM PPI inh 99
COc1ccc(C2/C=C\CN(CC3CC3)[C@@H](Cc3ccccc3)C(=O)N2Cc2ccc(F)cc2)cc1 (stereo not given in full)	none
NC(=O)CC12CC3CC(C1)CC(c1ccccc1)(C3)C2	none
CCn1c(N2CCC(C(=O)NCc3cccc(Cl)c3)CC2)cc(=O)n(C)c1=O	mHTT-CaM PPI inh 59
COc1ccc(-n2nc(C(=O)NCC(=O)Nc3cccc(C)n3)c3ccccc3c2=O)cc1Cl	none
Oc1c(C=NCc2ccc(F)cc2)[nH]c2ccc(Br)c(Cl)c12	mHTT-CaM PPI inh 55.0
O=C1CSC(c2ccc(O)c([N+](=O)[O-])c2)N1Cc1ccccc1 (stereo not given)	none
O=C(CC1CCN(S(=O)(=O)c2ccc(Cl)s2)CC1)NC1CCCCC1	none
COc1cccc(NC(=O)CC2Nc3ccccc3NC2=O)c1 (stereo not given)	none
O=c1[nH]c2c(s1)C(c1ccc(O)cc1)C1C3CCC(C3)C1S2 (stereo not given)	mHTT-CaM PPI inh 63
O=C(Nc1nnc(-c2cc(Cl)sc2Cl)o1)C1COc2ccccc2O1 (stereo not given)	mHTT-CaM PPI inh 81.2
Cc1cc2c(N3CCCC(C(=O)N4CCN(C5CCCCC5)CC4)C3)nccc2s1 (stereo not given)	none
